# According to PubChem BioAssay (EPA / NIEHS):
# Some structures have more than one record in an assay (separate samples or runs), and their calls can disagree. Calls of active or inactive are those of the source. How the source made its calls: active means hit-call score of the fitted dose curve at least 0.9, where 1 is the maximum; inactive means score below 0.9.
# Assay: ATG_ISRE_CIS: Attagene CIS-FACTORIAL HepG2 Assay for human Interferon Regulatory Factor 1 (IRF1) binding to an Interferon-Stimulated Response Element (ISRE) (AID 2282948)
# Settings: HepG2 ISRE cis-reporter (Attagene), mRNA transcription readout; actives raise or lower the signal
# Description: ATG_CIS is a cell-based, multiplexed-readout assay that uses HepG2, a human liver cell line, with measurements taken at 24 hours after chemical dosing in a 24-well plate.ATG_ISRE_CIS is one of 52 assay component(s) measured or calculated from the ATG_CIS assay. It is designed to make measurements of mRNA induction, a form of inducible reporter, as detected with fluorescence intensity signals by Reverse transcription polymerase chain reaction (RT-PCR) and Capillary electrophoresis technology.Data from the assay component ATG_ISRE_CIS was analyzed into 1 assay endpoint. This assay endpoint, ATG_ISRE_CIS, was analyzed with bidirectional fitting relative to DMSO as the negative control and baseline of activity. Using a type of inducible reporter, measures of mRNA for gain or loss-of-signal activity can be used to understand the reporter gene at the transcription factor-level as they relate to the gene IRF1. Furthermore, this assay endpoint can be referred to as a primary readout, because this assay has produced multiple assay endpoints where this one serves a reporter gene function. To generalize the intended target to other relatable targets, this assay endpoint is annotated to the dna binding intended target family, where the subfamily is interferon regulatory factors.
# Human liver HepG2 cells are transiently transfected with multiple reporter transcription units (MRTUs) in 6-well plates using FuGene 6 reagent (Roche; 3 ml FuGene/1 mg DNA). The MRTU constructs are regulated by a cis-regulating element (promoter). […] A major difference between the CIS and TRANS system is that in CIS activities of endogenous TFs are measured, whereas the TRANS assay evaluates changes in activities of exogenous, chimeric NR-Gal4 proteins. […] At the end of 24 hour incubation, total RNA was isolated using TriZol reagent (Invitrogen). The isolated RNA is then reverse-transcribed using oligo(dT) primer and Mo-MLV reverse transcriptase (Invitrogen) with DNAse I (Ambion) treatment for 30 min. The one-tenth of the produced cDNA was amplified by PCR using Taq DNA polymerase (Invitrogen) and two reporter sequence-specific primers. The PCR products were fluorescently labeled by primer extension with 6-arboxyfluorescein (6-FAM) 5'-labeled reporter sequence-specific primer (2 min at 95 C, 20 s at 68 C and 10 min at 72 C) and these products were digested with 5U of HpaI (New England Biolabs) for 2h at 37 C. The fragments were purified using Qiaquick PCR columns (Qiagen), analyzed on an ABI 3130xL genetic analyzer (Applied Biosystems) with peak positions identified by using a set of X-rhodamine (ROX)-labeled MapMarker1000 molecular weight standards (BioVentures). The raw capillary electrophoresis data was processed using Attagraph software (Attagene).
Compound,outcome,AC50
CC1COC(Cn2cncn2)(c2ccc(Oc3ccc(Cl)cc3)cc2Cl)O1 (stereo not given),inactive,
C#CCOS(=O)OC1CCCCC1Oc1ccc(C(C)(C)C)cc1 (stereo not given),inactive,
COC(=O)C=C(C)OP(=O)(OC)OC,inactive,
CCCCC(CC)COC(=O)c1ccccc1C(=O)OCC(CC)CCCC (stereo not given),inactive,
Oc1ccccc1-c1ccccc1,inactive,68.5 µM (active)
COc1ccc(C(c2ccc(OC)cc2)C(Cl)(Cl)Cl)cc1,inactive,
O=C(Nc1ccccc1)Nc1ccnc(Cl)c1,inactive,
CCCCNC(=O)n1c(NC(=O)OC)nc2ccccc21,inactive,
O=C(O)COc1nc(Cl)c(Cl)cc1Cl,inactive,
CC(C)C1(C)N=C(c2nc3ccccc3cc2C(=O)O)NC1=O (stereo not given),inactive,
COc1cnc(OC)n2nc(NS(=O)(=O)c3c(OCC(F)F)cccc3C(F)(F)F)nc12,inactive,
CC(C)Oc1cc(-n2nc(C(C)(C)C)oc2=O)c(Cl)cc1Cl,inactive,
CCCC1COC(Cn2cncn2)(c2ccc(Cl)cc2Cl)O1 (stereo not given),inactive,
CCCCNC(=O)OCC#CI,inactive,33 µM (active)
CCNc1nc(Cl)nc(NCC)n1,inactive,
CCOC(=O)CC(SP(=S)(OC)OC)C(=O)OCC (stereo not given),inactive,
C=CCC1=C(C)C(OC(=O)C2C(C=C(C)C)C2(C)C)CC1=O (stereo not given),inactive,
CON(C)C(=O)Nc1ccc(Cl)c(Cl)c1,inactive,
C=CC1(C)OC(=O)N(c2cc(Cl)cc(Cl)c2)C1=O (stereo not given),inactive,

Compound,outcome,AC50
CCc1nn(C)c(C(=O)NCc2ccc(C(C)(C)C)cc2)c1Cl,inactive,
N#Cc1cc(Br)c(O)c(Br)c1,inactive,
CN(C)C(=S)SSC(=S)N(C)C,inactive,
CNC(=S)S,inactive,73.5 µM (active)
CC1=C(C(=O)Nc2ccccc2)SCCO1,inactive,
CCCCOC(=O)c1ccccc1C(=O)OCCCC,inactive,
COP(=S)(OC)Oc1nc(Cl)c(Cl)cc1Cl,inactive,
Fc1ccc(Oc2ccnc3cc(Cl)cc(Cl)c23)cc1,inactive,
COC(=O)C(C)Oc1ccc(Oc2ccc(Cl)cc2Cl)cc1 (stereo not given),inactive,
COc1nc(C)nc(NC(=O)NS(=O)(=O)c2ccccc2Cl)n1,inactive,
OC(c1ccc(Cl)cc1)(c1cncnc1)c1ccccc1Cl (stereo not given),inactive,
CCON=C(CC)C1=C(O)CC(c2c(C)cc(C)cc2C)CC1=O (stereo not given),inactive,
COC(=O)N(OC)c1ccccc1COc1ccn(-c2ccc(Cl)cc2)n1,inactive,
CC(Oc1ccc(Cl)cc1Cl)C(=O)O (stereo not given),inactive,
CC(C)(C)c1ccc(CSc2cnn(C(C)(C)C)c(=O)c2Cl)cc1,,9.92 µM (active)
CCNc1nc(Cl)nc(NC(C)C)n1,inactive,
CCOc1cc(Oc2ccc(C(F)(F)F)cc2Cl)ccc1[N+](=O)[O-],inactive,
CCOP(=S)(OCC)SCn1c(=O)oc2cc(Cl)ccc21,inactive,
